AmpC no deterg = inhibitors of E. coli AmpC beta-lactamase without detergent | AID 485341 | AmpC nitrocefin hydrolysis, absorbance 480 nm, 0.0001% Triton | Potency, µM (titrated, usually from 57.1 µM), for the others: at the highest dose activity change, negative = inhibition, most hits filed as inhibitors | P00811 | 330,000 tested, 0.52% active;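 also: plate controls were no compound for no effect and no enzyme for full effect; nearly all actives have a fitted effect of over 20% in size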
Target sequence (P00811 whole entry, looked up): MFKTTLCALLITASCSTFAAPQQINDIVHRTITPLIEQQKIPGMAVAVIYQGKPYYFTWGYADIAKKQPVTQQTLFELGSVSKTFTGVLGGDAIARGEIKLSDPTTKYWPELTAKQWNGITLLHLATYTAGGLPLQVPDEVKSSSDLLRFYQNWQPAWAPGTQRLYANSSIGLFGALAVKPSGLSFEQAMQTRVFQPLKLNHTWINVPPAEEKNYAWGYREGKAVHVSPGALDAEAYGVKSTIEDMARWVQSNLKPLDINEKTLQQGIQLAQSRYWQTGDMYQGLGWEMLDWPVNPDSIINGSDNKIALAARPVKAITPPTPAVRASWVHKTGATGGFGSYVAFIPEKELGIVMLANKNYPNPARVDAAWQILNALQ
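AmpC (5.3 nM in the dispensed reagent) in 20 mM phosphate pH 7.0 with 0.01% (detergent screen) or 0.0001% Triton X-100 was preincubated with compounds for 15 min at room temperature. Nitrocefin was then added from an 800 uM solution, and hydrolysis was followed at 480 nm.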
Vaccinia mCherry = inhibitors of vaccinia virus infection (mCherry reporter signal). 310,000 tested, 0.63% active. Vaccinia virus mCherry reporter infection, fluorescence. AID 720579. Potency, µM (series often up to 36.5 µM), inactives show top-dose activity change, negative = inhibition, hits mostly inhibitors; calls by dose curve; tested in A549 cells; also: nearly all actives have a fitted effect of over 35% in size
AmpC detergent = blocks E. coli AmpC beta-lactamase in detergent assay. P00811. AmpC hydrolysis of nitrocefin, absorbance 480 nm, 0.01% Triton. Potency, µM (titrated, usually from 114 µM), for inactives: at the top dose activity change, negative = inhibition, actives largely listed as inhibitors. 370,000 tested, 0.041% active. AID 485294;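 also: 0% = no-compound wells and -100% = no-enzyme wells; nearly all actives have a fitted effect of over 25% in size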
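20 mM phosphate pH 7.0 + 0.01% (detergent screen) or 0.0001% Triton X-100; 5.3 nM AmpC reagent; cpd preinc 15 min RT; nitrocefin (800 uM stock) to start; A480 q20 s × 4 min; Activity was normalised to no-enzyme and no-compound control wells.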
VACV Venus inh = vaccinia inhibition (Venus reporter); Vaccinia virus Venus reporter expression, fluorescence; Potency, µM (doses to about 36.5 µM), for the others: at the highest dose activity change, negative = inhibition, usual class: inhibitors; 330,000 tested, 0.46% active; AID 720580; calls by dose curve; tested in A549 cells; also: nearly all actives have a fitted effect of over 30% in size
Starred values were filed as active, the others as inactive; i = inactive; ? = inconclusive; / = no result given; [ ] = remark or other dose. Shown are actives, neighbours in structure and some others; about 1.1% of the full set was active somewhere. Unless noted, calls follow the shape of the dose curve; as a rule, active = well fitted curve in the direction sought with a large enough effect; inconclusive = small, poorly fitted or top-dose-only effect, or another doubt; inactive = no such curve, though single readings can be large; an effect the other way counts as inactive or inconclusive. Unless noted, % is scaled to controls: 0 for no effect and ±100 for the full control effect; potency is read from the fitted curve at half-maximal effect.

SMILES	AmpC no deterg	Vaccinia mCherry	AmpC detergent	VACV Venus inh
Cc1ccc(Nc2ncnc3nc[nH]c23)cc1Cl	6%	?	-15%	?
Cc1ccccc1NC(=O)CN1C(=O)S/C(=C\c2ccc(-c3cc(C(=O)O)ccc3C)o2)C1=O	-22%	-15%	56µM*	-10%
COc1cccc(N2CCN(c3ncnc4c3[nH]c3ccc(F)cc34)CC2C)c1 (stereo not drawn)	-18%	/	3%	7.1µM*
O=C(NNS(=O)(=O)c1ccc(Cl)cc1)c1cc(-c2ccccc2)nc2ccccc12	28µM*	-4%	-5%	-9%
Cc1cccc2c(N)c3c(nc12)CCCC3 (tested in a mixture with another compound)	-17%	/	-7%	/
NC(Cc1ccc(Cl)cc1)c1csc(Nc2ncccn2)n1 (stereo not drawn)	/	10µM*	/	7.9µM*
COc1ccc(-c2cnc3c(NC=O)cc(-c4ccccc4)cn23)cc1OC	/	1.3µM*	/	?
CC1(C)COC(/C=C/c2cccc([N+](=O)[O-])c2)=N1	8%	11µM*	6%	?
O=C(Oc1c(CN2CCOCC2)cc(Cl)c2cccnc12)c1ccccc1Cl	13%	3.5µM*	5%	5.6µM*
CC(C)C(=O)NC(c1cccc([N+](=O)[O-])c1)c1ccc2cccnc2c1O (stereo not drawn)	-27%	?	?	4.5µM*
CC(=O)c1ccc(NC(=O)CSc2ccsc2[N+](=O)[O-])cc1	4.5µM*	-11%	-19%	-21%
Cc1c(C(=O)NCC2Cc3cccc(-c4cncnc4)c3O2)c(-c2ccccc2)nn1-c1ccccc1 (stereo not drawn)	/	-14%	/	10%
O=c1nc(Nc2ccccc2)oc2ccccc12	-8%	-14%[7.34 µM]	-1%	-7%[7.34 µM]
CCOC(=O)N/N=C\c1ccc([N+](=O)[O-])o1	-29%	-29%	?	?
O=C(C(=C1N(Cc2ccc(Cl)nc2)CCN1Cc1ccc(Cl)nc1)[N+](=O)[O-])C(Cl)Cl	15%	/	1%	/
COc1ccc(C(=O)NC(NC(=O)c2ccc(OC)cc2)c2ccccc2F)cc1	-32%	i	-3%	-20%
O=C(N/N=C/c1ccc([N+](=O)[O-])s1)c1ccccc1Br	-24%	?	-12%	11µM*
COc1ccc(NC(=O)COC(=O)C(NC(=O)c2ccc(C)cc2)C(C)C)cn1 (stereo not drawn)	-10%	i	/	-9%
CCCN1CCN(CCCNC(=O)c2ccc3c(c2)sc2nc(-c4ccc(OC)cc4)cn23)CC1	/	4.5µM*	5%	?
O=c1cc(C(F)(F)F)[nH]c2ccc(OC(F)(F)F)cc12	-18%	?	2%	?
CC(=O)Oc1c(I)cc(I)cc1C(=O)Nc1ccc(Cl)cc1	-53%	10µM*	9%	?
COC(=O)c1ccccc1NC(=O)CN1CCOCC1	-5%	/	-2%	/
O=C(N/N=C\C=C\c1ccc([N+](=O)[O-])o1)c1cccs1	-38%	10µM*	-4%	?
Cc1ccc(C(=O)Nc2ncc(Cc3ccc(F)cc3)s2)o1	32µM*	/	?	/
Cc1ccc(CN2CCOc3ccc(CN4CCN(CCO)CC4)cc3C2)s1	/	-1%	/	-3%
SMILES	AmpC no deterg	Vaccinia mCherry	AmpC detergent	VACV Venus inh
COc1ccc(C=CC(=O)c2cc(O)ccc2O)cc1	/	7.9µM*	/	-24%
Cc1nc(Nc2cnc(/C=C/c3cc(C(=O)Nc4cccc(C(F)(F)F)c4)ccc3C)cn2)cc(N2CCNCC2)n1	67%	?	?	10µM*
O=C(Nc1ccc(F)cc1F)Nc1sccc1-c1nc2ccccc2s1	7.9µM*	/	7%	/
C=CC(=O)Nc1ccc(N(C)c2ccnc(Nc3ccc(N4CCN(C)CC4)cc3)n2)cc1	74%	6.3µM*	/	7.9µM*
COc1ccc(C(=O)CCc2ccccc2)c(O)c1	/	i	/	10%
CCn1nc(C)cc1C(=O)NCC1Cc2cc(C)cc(-c3ccccc3C(=O)OC)c2O1 (stereo not drawn)	/	0%	/	-15%
Cc1ccc(CN2C[C@H](Sc3ccccn3)C[C@H]2C(=O)Nc2ccc3sc(C)nc3c2)c(C)c1	/	-13%	/	-14%
CCC1CN(CCC(=O)N2CCN(c3ncccn3)CC2)Cc2cc(OC)ccc2O1 (stereo not drawn)	/	-15%	/	0%
C#CCOCCOCCOCCNc1nc(N2CCN(C(=O)CCCCCCCCCCNC(=O)Cn3cc(C[C@@H](C)O)nn3)CC2)nc(N2CCN(C(=O)CCCCCCCCCCNC(=O)[C@H](CCCCN)n3cc(C[C@@H](C)CC)nn3)CC2)n1	356%	?	-2%	10µM*
COc1ccccc1/C=C1\C=Cc2ccccc21	/	19%	/	-6%
COc1ccccc1C(=O)N[C@@H]1c2ccccc2C2(CCN(Cc3cnn(C)c3C)CC2)[C@H]1O	/	-21%	/	-4%
Cc1ccc(S(=O)(=O)N(C)C)cc1NC(=O)CCc1c[nH]c2ccccc12	-34%	-18%	1%	-17%
